Reference: PMC5540273 (PLoS ONE, 2017)
Where two headings read alike, the source gives them in different places.

How the values were obtained:
Conditions in all cases: n = 1
[1] = tested on: T1, MEK2
T1 construct: gene MAP2K2

[2] = tested on: T2, MEK3
T2 construct: gene MAP2K3

[3] = tested on: T3, MEK4
T3 construct: gene MAP2K4

[4] = tested on: T4, MEK5
T4 construct: gene MAP2K5

[5] = tested on: T5, MEK6
T5 construct: gene MAP2K6

[6] = tested on: MELK
[7] = tested on: MERTK
[8] = tested on: MET
[9] = tested on: T6, MINK
T6 construct: gene MINK1

[10] = tested on: MKK7
[11] = tested on: MKNK1
[12] = tested on: MKNK2
[13] = tested on: T7, MLCK
T7 construct: gene MYLK3

[14] = tested on: T8, MLK1
T8 construct: gene MAP3K9

[15] = tested on: MLK2
[16] = tested on: MLK3
[17] = tested on: MRCKA
[18] = tested on: T9, MRCKB
T9 construct: gene CDC42BPB

[19] = tested on: MST1R
[20] = tested on: T10, MST1
T10 construct: gene STK4

[21] = concentration: 1 μM, replicates: in singlicate
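Further: KINOMEscan kinase panel screen.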

O=C1NC(=O)C(N2CCc3ccccc32)=C1c1ccccc1Cl [SB-373598]
%Inh [1, 21]: 0% | %Inh [2, 21]: 0% | %Inh [3, 21]: 9% | %Inh [4, 21]: 8% | %Inh [5, 21]: 0% | %Inh [6, 21]: 12% | %Inh [7, 21]: 27% | %Inh [8, 21]: 17% | %Inh [9, 21]: 4% | %Inh [10, 21]: 20% | %Inh [11, 21]: 7% | %Inh [12, 21]: 0% | %Inh [13, 21]: 18% | %Inh [14, 21]: 14% | %Inh [15, 21]: 50% | %Inh [16, 21]: 46% | %Inh [17, 21]: 0% | %Inh [18, 21]: 5% | %Inh [19, 21]: 7% | %Inh [20, 21]: 87%

Cl.Oc1ccc(-c2nc(-c3ccccc3)[nH]c2-c2ccncc2)cc1 [SB-428218]
%Inh [1, 21]: 0% | %Inh [2, 21]: 0% | %Inh [3, 21]: 0% | %Inh [4, 21]: 17% | %Inh [5, 21]: 1% | %Inh [6, 21]: 2% | %Inh [7, 21]: 0% | %Inh [8, 21]: 0% | %Inh [9, 21]: 11% | %Inh [10, 21]: 0% | %Inh [11, 21]: 0% | %Inh [12, 21]: 0% | %Inh [13, 21]: 14% | %Inh [14, 21]: 0% | %Inh [15, 21]: 0% | %Inh [16, 21]: 0% | %Inh [17, 21]: 43% | %Inh [18, 21]: 2% | %Inh [19, 21]: 0% | %Inh [20, 21]: 10%

CS(=O)(=O)c1ccc(-c2c(-c3ncn[nH]3)sc(N3CCOCC3)c2C#N)cc1
%Inh [1, 21]: 0% | %Inh [2, 21]: 0% | %Inh [3, 21]: 0% | %Inh [4, 21]: 16% | %Inh [5, 21]: 0% | %Inh [6, 21]: 5% | %Inh [7, 21]: 0% | %Inh [8, 21]: 0% | %Inh [9, 21]: 21% | %Inh [10, 21]: 10% | %Inh [11, 21]: 0% | %Inh [12, 21]: 0% | %Inh [13, 21]: 13% | %Inh [14, 21]: 0% | %Inh [15, 21]: 51% | %Inh [16, 21]: 15% | %Inh [17, 21]: 0% | %Inh [18, 21]: 16% | %Inh [19, 21]: 29% | %Inh [20, 21]: 24%

Cn1ccc2ncnc(Oc3ccc(NC(=O)Nc4ccccc4)cc3)c21
%Inh [1, 21]: 20% | %Inh [2, 21]: 20% | %Inh [3, 21]: 0% | %Inh [4, 21]: 39% | %Inh [5, 21]: 0% | %Inh [6, 21]: 16% | %Inh [7, 21]: 0% | %Inh [8, 21]: 28% | %Inh [9, 21]: 16% | %Inh [10, 21]: 20% | %Inh [11, 21]: 13% | %Inh [12, 21]: 43% | %Inh [13, 21]: 0% | %Inh [14, 21]: 0% | %Inh [15, 21]: 0% | %Inh [16, 21]: 19% | %Inh [17, 21]: 0% | %Inh [18, 21]: 16% | %Inh [19, 21]: 10% | %Inh [20, 21]: 0%

Cc1csc(-c2nc(Nc3ccncc3)c3ccccc3n2)n1 [GW869640]
%Inh [1, 21]: 17% | %Inh [2, 21]: 38% | %Inh [3, 21]: 29% | %Inh [4, 21]: 47% | %Inh [5, 21]: 0% | %Inh [6, 21]: 24% | %Inh [7, 21]: 0% | %Inh [8, 21]: 30% | %Inh [9, 21]: 55% | %Inh [10, 21]: 10% | %Inh [11, 21]: 0% | %Inh [12, 21]: 38% | %Inh [13, 21]: 2% | %Inh [14, 21]: 8% | %Inh [15, 21]: 60% | %Inh [16, 21]: 0% | %Inh [17, 21]: 0% | %Inh [18, 21]: 44% | %Inh [19, 21]: 11% | %Inh [20, 21]: 18%

Clc1cc(Cl)cc(Nc2ccnc(Nc3cc(Cl)cc(Cl)c3)n2)c1 [GSK175726]
%Inh [1, 21]: 0% | %Inh [2, 21]: 0% | %Inh [3, 21]: 0% | %Inh [4, 21]: 49% | %Inh [5, 21]: 3% | %Inh [6, 21]: 8% | %Inh [7, 21]: 0% | %Inh [8, 21]: 0% | %Inh [9, 21]: 18% | %Inh [10, 21]: 13% | %Inh [11, 21]: 5% | %Inh [12, 21]: 0% | %Inh [13, 21]: 0% | %Inh [14, 21]: 0% | %Inh [15, 21]: 0% | %Inh [16, 21]: 10% | %Inh [17, 21]: 9% | %Inh [18, 21]: 6% | %Inh [19, 21]: 14% | %Inh [20, 21]: 0%

Cc1cccc(-c2nc(Nc3ccc4[nH]ncc4c3)c3ccccc3n2)n1 [GW857175]
%Inh [1, 21]: 24% | %Inh [2, 21]: 19% | %Inh [3, 21]: 51% | %Inh [4, 21]: 40% | %Inh [5, 21]: 0% | %Inh [6, 21]: 25% | %Inh [7, 21]: 11% | %Inh [8, 21]: 2% | %Inh [9, 21]: 19% | %Inh [10, 21]: 12% | %Inh [11, 21]: 0% | %Inh [12, 21]: 0% | %Inh [13, 21]: 0% | %Inh [14, 21]: 2% | %Inh [15, 21]: 22% | %Inh [16, 21]: 7% | %Inh [17, 21]: 0% | %Inh [18, 21]: 72% | %Inh [19, 21]: 0% | %Inh [20, 21]: 0%

Cc1ccc(NC(=O)Nc2cccc(C(F)(F)F)c2)cc1 [GSK955403]
%Inh ([1]; 1 µM): 3% | %Inh ([2]; 1 µM): 15% | %Inh ([3]; 1 µM): 0% | %Inh ([4]; 1 µM): 0% | %Inh ([5]; 1 µM): 26% | %Inh ([6]; 1 µM): 15% | %Inh ([7]; 1 µM): 29% | %Inh ([8]; 1 µM): 0% | %Inh ([9]; 1 µM): 0% | %Inh ([10]; 1 µM): 0% | %Inh ([11]; 1 µM): 0% | %Inh ([12]; 1 µM): 30% | %Inh ([13]; 1 µM): 0% | %Inh ([14]; 1 µM): 0% | %Inh ([15]; 1 µM): 13% | %Inh ([16]; 1 µM): 6% | %Inh ([17]; 1 µM): 0% | %Inh ([18]; 1 µM): 0% | %Inh ([19]; 1 µM): 0% | %Inh ([20]; 1 µM): 0%

Cc1cccc(-c2nc(C)cc(Nc3ccncc3)n2)n1 [GSK257997]
%Inh [1, 21]: 0% | %Inh [2, 21]: 0% | %Inh [3, 21]: 32% | %Inh [4, 21]: 8% | %Inh [5, 21]: 0% | %Inh [6, 21]: 0% | %Inh [7, 21]: 18% | %Inh [8, 21]: 0% | %Inh [9, 21]: 6% | %Inh [10, 21]: 0% | %Inh [11, 21]: 0% | %Inh [12, 21]: 0% | %Inh [13, 21]: 0% | %Inh [14, 21]: 0% | %Inh [15, 21]: 0% | %Inh [16, 21]: 39% | %Inh [17, 21]: 34% | %Inh [18, 21]: 81% | %Inh [19, 21]: 35% | %Inh [20, 21]: 8%

C[C@@H]1CCCCN1c1cc(-c2ccc3c(N)n[nH]c3c2)nc(N)n1 [GSK2258759]
%Inh [1, 21]: 0% | %Inh [2, 21]: 0% | %Inh [3, 21]: 8% | %Inh [4, 21]: 7% | %Inh [5, 21]: 14% | %Inh [6, 21]: 0% | %Inh [7, 21]: 11% | %Inh [8, 21]: 0% | %Inh [9, 21]: 15% | %Inh [10, 21]: 0% | %Inh [11, 21]: 0% | %Inh [12, 21]: 5% | %Inh [13, 21]: 0% | %Inh [14, 21]: 0% | %Inh [15, 21]: 0% | %Inh [16, 21]: 0% | %Inh [17, 21]: 6% | %Inh [18, 21]: 0% | %Inh [19, 21]: 28% | %Inh [20, 21]: 0%

COc1ccc(CNC(=O)NC2CCN(c3ccnc(Nc4cc(OC)c(OC)c(OC)c4)n3)C2)cc1 (stereo not shown) [GSK1379748]
%Inh [1, 21]: 0% | %Inh [2, 21]: 0% | %Inh [3, 21]: 6% | %Inh [4, 21]: 98.4% | %Inh [5, 21]: 0% | %Inh [6, 21]: 0% | %Inh [7, 21]: 36% | %Inh [8, 21]: 9% | %Inh [9, 21]: 0% | %Inh [10, 21]: 0% | %Inh [11, 21]: 8% | %Inh [12, 21]: 30% | %Inh [13, 21]: 0% | %Inh [14, 21]: 0% | %Inh [15, 21]: 21% | %Inh [16, 21]: 23% | %Inh [17, 21]: 34% | %Inh [18, 21]: 0% | %Inh [19, 21]: 29% | %Inh [20, 21]: 0%

Cl.NC(=O)c1cccc(Nc2nccc(Nc3ccc(Oc4cccc(Cl)c4)c(Cl)c3)n2)c1 [GW659008]
%Inh [1, 21]: 14% | %Inh [2, 21]: 0% | %Inh [3, 21]: 22% | %Inh [4, 21]: 99.7% | %Inh [5, 21]: 0% | %Inh [6, 21]: 0% | %Inh [7, 21]: 33% | %Inh [8, 21]: 37% | %Inh [9, 21]: 0% | %Inh [10, 21]: 0% | %Inh [11, 21]: 8% | %Inh [12, 21]: 4% | %Inh [13, 21]: 0% | %Inh [14, 21]: 0% | %Inh [15, 21]: 33% | %Inh [16, 21]: 0% | %Inh [17, 21]: 26% | %Inh [18, 21]: 0% | %Inh [19, 21]: 0% | %Inh [20, 21]: 15%

Cl.O=C(Nc1cccc(-c2nn3ncccc3c2-c2ccnc(Nc3cccnc3)n2)c1)c1c(F)cccc1F [GSK312879]
%Inh [1, 21]: 9% | %Inh [2, 21]: 10% | %Inh [3, 21]: 40% | %Inh [4, 21]: 88% | %Inh [5, 21]: 0% | %Inh [6, 21]: 3% | %Inh [7, 21]: 12% | %Inh [8, 21]: 0% | %Inh [9, 21]: 0% | %Inh [10, 21]: 20% | %Inh [11, 21]: 0% | %Inh [12, 21]: 30% | %Inh [13, 21]: 0% | %Inh [14, 21]: 0% | %Inh [15, 21]: 31% | %Inh [16, 21]: 1% | %Inh [17, 21]: 1% | %Inh [18, 21]: 8% | %Inh [19, 21]: 26% | %Inh [20, 21]: 17%

COc1ccccc1-c1ccc2c(NC(=O)C3CC3)n[nH]c2n1 [SB-711239]
%Inh [1, 21]: 0% | %Inh [2, 21]: 16% | %Inh [3, 21]: 21% | %Inh [4, 21]: 0% | %Inh [5, 21]: 0% | %Inh [6, 21]: 15% | %Inh [7, 21]: 2% | %Inh [8, 21]: 0% | %Inh [9, 21]: 6% | %Inh [10, 21]: 7% | %Inh [11, 21]: 0% | %Inh [12, 21]: 0% | %Inh [13, 21]: 14% | %Inh [14, 21]: 8% | %Inh [15, 21]: 8% | %Inh [16, 21]: 8% | %Inh [17, 21]: 0% | %Inh [18, 21]: 0% | %Inh [19, 21]: 16% | %Inh [20, 21]: 0%
